Compound activity: PubChem, several laboratories
This is a sample that favours compounds with a hit; in the whole collection about 3.5% have one here.
Autofluor counter – counter-screen for toxin protease inhibitors: compound fluorescence | fluorescence intensity (no concentration beside the values) | compound autofluorescence counterscreen, microsphere flow cytometry; hits give high values | hit rate 3.1% among 360,000; in the data active means fluorescence intensity above about 16000; inconclusive means no clear call, values can overlap the other calls
BoNT-F LC inh – BoNT/F light chain protease inhibitors, primary screen, biochemical, flow cytometry, MLPCN library. inhibition, % at 10 µM. Multiplex microsphere protease cleavage assay. hit rate 0.22% among 360,000; in the data active means inhibition above about 35%, passing the limit was not always enough; inconclusive means no clear call, values can overlap the other calls; further: plate controls were buffer without enzyme for full effect and enzyme alone for no effect
Anthrax LF prot – Bacillus anthracis LF protease inhibitors, primary screen, biochemical, multiplex microsphere, MLPCN library. Lethal factor (Bacillus anthracis), P15917. multiplex microsphere protease cleavage assay. inhibition, % at 10 µM. hit rate 0.12% among 360,000. AID 588501, 2011; further: plate controls were buffer without enzyme for full effect and enzyme alone for no effect
Target sequence (P15917 whole entry, looked up): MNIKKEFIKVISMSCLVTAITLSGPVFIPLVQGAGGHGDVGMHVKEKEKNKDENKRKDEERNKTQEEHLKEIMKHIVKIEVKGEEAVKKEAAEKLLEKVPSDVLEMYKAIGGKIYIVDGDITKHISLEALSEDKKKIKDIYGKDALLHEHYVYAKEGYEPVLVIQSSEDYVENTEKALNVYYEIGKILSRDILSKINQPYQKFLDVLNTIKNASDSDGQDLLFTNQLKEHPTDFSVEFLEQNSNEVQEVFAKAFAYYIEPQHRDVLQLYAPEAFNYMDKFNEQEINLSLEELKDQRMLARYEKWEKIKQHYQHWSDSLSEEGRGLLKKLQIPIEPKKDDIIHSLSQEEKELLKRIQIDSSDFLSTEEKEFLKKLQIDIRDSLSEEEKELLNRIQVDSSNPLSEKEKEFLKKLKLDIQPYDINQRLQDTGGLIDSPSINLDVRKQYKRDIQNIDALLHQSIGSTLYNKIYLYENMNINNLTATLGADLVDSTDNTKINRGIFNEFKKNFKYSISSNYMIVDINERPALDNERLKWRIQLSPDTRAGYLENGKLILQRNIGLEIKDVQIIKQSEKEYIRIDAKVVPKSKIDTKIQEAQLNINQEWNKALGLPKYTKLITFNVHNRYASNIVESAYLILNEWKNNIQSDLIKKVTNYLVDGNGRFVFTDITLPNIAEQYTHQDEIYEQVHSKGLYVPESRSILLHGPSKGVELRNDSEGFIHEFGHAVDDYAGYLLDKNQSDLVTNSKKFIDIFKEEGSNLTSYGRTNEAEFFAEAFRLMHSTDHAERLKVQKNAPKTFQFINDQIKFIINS
3CLpro inhibitor – SARS-CoV 3CLpro protease inhibitors, primary screen, biochemical, quenched FRET; hit rate 0.14% among 290,000; recombinant SARS-CoV 3CLpro, quenched FRET peptide cleavage; Replicase polyprotein 1ab (Severe acute respiratory syndrome coronavirus), P0C6X7; inhibition, % at 6 µM; in the data active means inhibition above about 12%
BoNT A protease – BoNT/A light chain protease inhibitors, primary screen, biochemical, flow cytometry, MLPCN library | AID 588499, 2011 | hit rate 0.17% among 360,000 | inhibition, % at 10 µM | Botulinum neurotoxin type A light chain protease (Clostridium botulinum A str. ATCC 3502) | multiplex microsphere protease substrate cleavage; further: plate controls were buffer without enzyme for full effect and enzyme alone for no effect
The depositor's hits bear a star; ? = inconclusive; nt = no result given. Unless noted, no stated cut-off is given here; in the data, active means inhibition above about 30%; inconclusive means no clear call, values can overlap the other calls; inactive means below that.

SMILES	Autofluor counter	BoNT-F LC inh	Anthrax LF prot	3CLpro inhibitor	BoNT A protease
CC(C)(C)OC(=O)N1CCC(C(=O)Nc2ccc3c(c2)CCC3)CC1	2719	-1.9	-2.8	nt	0.7
O=[N+]([O-])CC(c1ccccc1)c1c[nH]c2ccccc12 (configuration not stated)	3244	?	0.0	nt	1.9
O=[N+]([O-])c1ccc(O)c(/C=N/Nc2ccccn2)c1	2089	67.4*	6.6	-2.1	21.4
COc1cc(C(=O)N2CCC(NC(=O)C(Cc3ccccc3C)NC(C)=O)CC2)cc(OC)c1OC (configuration not stated)	21354*	-1.8	1.1	-0.6	?
COc1ccc(-n2c(SCC(=O)Nc3ccc(C(=O)O)cc3)nnc2-c2cccs2)cc1	4464	4.6	3.5	2.4	0.1
COc1ccc(S(=O)(=O)NCc2ccc(C(=O)O)cc2)cc1	20146*	1.1	0.4	3.6	-0.5
Cc1ccc(C)n1Cc1ccc(C(=O)O)cc1	24761*	2.7	-2.3	-2.0	-4.3
Cc1ccc2nsnc2c1S(=O)(=O)NCc1cccnc1	22869*	-2.9	-1.7	-1.1	-0.7
Cc1nn(-c2cc(C)c3ccccc3n2)c2c1CCC2	20384*	10.7	0.2	-2.0	5.5
O=C1C2ON(c3ccccc3)C(c3ccncc3)C2C(=O)N1c1ccc(Br)cc1 (configuration not stated)	20513*	-1.2	2.1	-2.9	?
Cc1ccc(-n2ncc3c(=O)n(Cc4cccnc4)cnc32)cc1	19270*	-2.6	-2.7	-1.7	0.6
O=c1cc(O)c2c(=O)n(-c3ccccc3)c3ccccc3c2o1	4355	9.8	1.6	0.3	0.9
Cc1ccccc1C(=O)Nc1nnc(-c2ccncc2)o1	3983	1.7	-8.3	3.2	-0.7
CCN(CC)c1ccc(/C=C2\C(=O)c3ccc(C(=O)O)cc3C2=O)cc1	9698	63.8*	37.3*	-5.3	14.2
CC(C)CCn1c(N2CCCC2)nc2c1c(=O)[nH]c(=O)n2C	3918	-14.4	-10.4	-8.2	-4.7
COc1cc(C(=O)N(Cc2cccnc2)Cc2cc3cc4c(cc3[nH]c2=O)OCCO4)cc(OC)c1OC	22318*	2.2	1.2	1.3	2.1
CN(Cc1ccccc1)Cc1nc2c([nH]1)c(=O)[nH]c(=O)n2C	16968*	-2.1	-3.2	1.2	-0.9
CC(C)OC(=O)CSc1nnc(Cc2ccccc2)n1C	16479*	-2.0	-0.8	1.2	-0.7
COC(=O)c1ccc(Oc2nc(Nc3ccc(C)c(C)c3)nc(N(C)C)n2)cc1	24525*	-7.2	-4.2	-0.1	-3.2
Cc1ccc(C(=O)Nc2ccc(S(=O)(=O)NCc3ccco3)cc2)cc1	21876*	3.7	2.7	0.4	2.5
CCOC(=O)Nc1ccc(S(=O)(=O)NCCCN2CCOCC2)cc1	17393*	-3.3	-3.4	2.3	-2.2
N#Cc1c(SCC(N)=O)nsc1SCc1ccc(Cl)cc1	22700*	-0.8	-2.6	-6.7	?
CC(C(=O)N(C)C)N1c2cccc3cccc(c23)S1(=O)=O (configuration not stated)	3218	4.7	-5.9	1.8	-1.9
CC(=O)c1cc2c(cc1NS(=O)(=O)c1cccc(C(=O)O)c1)OCO2	2912	1.1	9.1	-4.6	1.6
c1ccc(OCCSc2nnnn2-c2ccccc2)cc1	3295	3.0	-7.5	2.5	-0.2
SMILES	Autofluor counter	BoNT-F LC inh	Anthrax LF prot	3CLpro inhibitor	BoNT A protease
Clc1cc2nc(-c3cccnc3Cl)[nH]c2cc1Cl	3303	-6.7	0.9	1.2	-1.6
CCCOc1ccc(NC(=O)C2CC(=O)N/C(=N/N=C(\C)CCc3ccc4c(c3)OCO4)S2)cc1 (configuration not stated)	2214	-3.0	-1.2	2.4	0.3
c1ccc(CNC2CN3CCC2CC3)cc1 (configuration not stated)	3707	7.2	4.9	nt	0.3
Cc1ccc(S(=O)(=O)N2CC=C(c3ccc(F)cc3)CC2)cc1	2616	-5.6	-0.4	0.2	-0.5
Cc1nc(Oc2ccc(Cl)cc2)c2oc3ccccc3c2n1	20568*	-1.0	0.6	2.0	?
COc1ccccc1N1CC(C(=O)OCC(=O)c2ccc(F)cc2)CC1=O (configuration not stated)	23806*	-1.1	-6.3	1.2	-0.2
